# Reference: paper PMC8384837, “Expanding the binding specificity for RNA recognition by a PUF domain”
# Positions count from the first letter of the chain named.
# Tests used:
# Assay in all cases: yeast three-hybrid, YBZ-1, SC-Leu-His + 0.5 mM 3-AT, 4 days
# Details in all cases: tags: N-Gal4 AD-HA kept; label: inside an RPR1-promoter hybrid RNA with tandem MS2 sites; ssRNA
# [1] = molecular target: PUM1 PUF domain R3-LSR (Homo sapiens, UniProt Q14671 828-1176, C935L;R936S;Q939R)
# In short: (§1)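 The interaction score is the logarithmic change in variant frequency from input to selection. It uses log2, with a pseudocount of 1 for absent variants, and frequencies came from PCR-amplified, Illumina-sequenced repeat regions. The libraries were Pumilio-1 PUF domains randomized at the three base-contacting residues per repeat, co-expressed with matching RNA elements in strain YBZ-1 (LexA–MS2 coat fusion, HIS3 reporter). Plating lasted four days on SC-Leu (input) or SC-Leu-His + 0.5 mM 3-AT (selection).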
# [2] = molecular target: PUM1 PUF domain R3-LFA (Homo sapiens, UniProt Q14671 828-1176, C935L;R936F;Q939A)
# In short: as §1
# [3] = molecular target: PUM1 PUF domain R8-RHE (Homo sapiens, UniProt Q14671 828-1176, N1122R;Y1123H;Q1126E)
# In short: as §1
# [4] = molecular target: PUM1 PUF domain R8-RWG (Homo sapiens, UniProt Q14671 828-1176, N1122R;Y1123W;Q1126G)
# In short: as §1
# [5] = molecular target: PUM1 PUF domain R8-CHP (Homo sapiens, UniProt Q14671 828-1176, N1122C;Y1123H;Q1126P)
# In short: as §1
# [6] = molecular target: PUM1 PUF domain R8-RQR (Homo sapiens, UniProt Q14671 828-1176, N1122R;Y1123Q;Q1126R)
# In short: as §1
# [7] = molecular target: PUM1 PUF domain R5-RHG (Homo sapiens, UniProt Q14671 828-1176, C1007R;R1008H;Q1011G)
# In short: as §1
# [8] = molecular target: T1, PUM1 PUF domain R6-GFA (Homo sapiens, UniProt Q14671 828-1176, N1043G;Y1044F;Q1047A)
# T1 sequence: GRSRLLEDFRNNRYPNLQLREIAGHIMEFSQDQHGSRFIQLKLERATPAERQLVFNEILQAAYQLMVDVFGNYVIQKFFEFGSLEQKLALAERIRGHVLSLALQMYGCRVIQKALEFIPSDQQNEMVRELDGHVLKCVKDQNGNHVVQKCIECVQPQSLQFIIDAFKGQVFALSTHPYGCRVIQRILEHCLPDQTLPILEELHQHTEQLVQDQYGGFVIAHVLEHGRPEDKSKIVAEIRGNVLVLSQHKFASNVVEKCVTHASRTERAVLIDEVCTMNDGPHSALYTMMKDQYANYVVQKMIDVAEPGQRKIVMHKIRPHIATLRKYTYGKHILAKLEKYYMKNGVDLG
# In short: as §1
# [9] = molecular target: T2, PUM1 PUF domain R6-MYS (Homo sapiens, UniProt Q14671 828-1176, N1043M;Q1047S)
# T2 sequence: T1 sequence with G216M, F217Y, A220S
# In short: as §1
# [10] = molecular target: PUM1 PUF domain R5-PMG (Homo sapiens, UniProt Q14671 828-1176, C1007P;R1008M;Q1011G)
# In short: as §1
# [11] = molecular target: PUM1 PUF domain R2-LWS (Homo sapiens, UniProt Q14671 828-1176, N899L;Y900W;Q903S)
# In short: as §1
# [12] = molecular target: PUM1 PUF domain R4-ERC (Homo sapiens, UniProt Q14671 828-1176, N971E;H972R;Q975C)
# In short: as §1
# [13] = molecular target: PUM1 PUF domain R3-CPG (Homo sapiens, UniProt Q14671 828-1176, R936P;Q939G)
# In short: as §1
# [14] = molecular target: PUM1 PUF domain R4-NFS (Homo sapiens, UniProt Q14671 828-1176, H972F;Q975S)
# In short: as §1
# [15] = molecular target: PUM1 PUF domain R7-RML (Homo sapiens, UniProt Q14671 828-1176, S1079R;N1080M;E1083L)
# In short: as §1
# [16] = molecular target: PUM1 PUF domain R7-QTR (Homo sapiens, UniProt Q14671 828-1176, S1079Q;N1080T;E1083R)
# In short: as §1
# [17] = molecular target: PUM1 PUF domain R5-RNE (Homo sapiens, UniProt Q14671 828-1176, C1007R;R1008N;Q1011E)
# In short: as §1
# [18] = molecular target: PUM1 PUF domain R1-RRK (Homo sapiens, UniProt Q14671 828-1176, S863R;Q867K)
# In short: as §1
# [19] = molecular target: PUM1 PUF domain R1-KFR (Homo sapiens, UniProt Q14671 828-1176, S863K;R864F;Q867R)
# In short: as §1
# [20] = molecular target: PUM1 PUF domain R1-TVR (Homo sapiens, UniProt Q14671 828-1176, S863T;R864V;Q867R)
# In short: as §1
sequence,measurement,setting,value
GGCUAGAACUAGUGGAUCCCCCGGCGCCCGGCGGCUCGAGCCCGGGUAAGUGUAAUUAGUCUGCAUGCCGCCGGGCGCCAUGCCUGCAGGUCGACUCUAGAAAACAUG,binding signal,[1],4.8 log2 enrichment (interaction score)
same,binding signal,[2],2.26 log2 enrichment (interaction score)
GGCUAGAACUAGUGGAUCCCCCGGCGCCCGGCGGCUCGAGCCCGGGUAAGCGUAAAUAGUCUGCAUGCCGCCGGGCGCCAUGCCUGCAGGUCGACUCUAGAAAACAUG,binding signal,[3],3.02 log2 enrichment (interaction score)
same,binding signal,[4],6.94 log2 enrichment (interaction score)
same,binding signal,[5],2.6 log2 enrichment (interaction score)
same,binding signal,[6],3.05 log2 enrichment (interaction score)
GGCUAGAACUAGUGGAUCCCCCGGCGCCCGGCGGCUCGAGCCCGGGUAAGUGUAAGUAGUCUGCAUGCCGCCGGGCGCCAUGCCUGCAGGUCGACUCUAGAAAACAUG,binding signal,[1],5.61 log2 enrichment (interaction score)
same,binding signal,[2],4.36 log2 enrichment (interaction score)
GGCUAGAACUAGUGGAUCCCCCGGCGCCCGGCGGCUCGAGCCCGGGUAAGUGUAAAUAGUCUGCAUGCCGCCGGGCGCCAUGCCUGCAGGUCGACUCUAGAAAACAUG,binding signal,[7],2.92 log2 enrichment (interaction score)
same,binding signal,[8],2.37 log2 enrichment (interaction score)
same,binding signal,[9],4.63 log2 enrichment (interaction score)
same,binding signal,[10],0.4 log2 enrichment (interaction score)
same,binding signal,[3],2.1 log2 enrichment (interaction score)
same,binding signal,[11],2.23 log2 enrichment (interaction score)
same,binding signal,[4],5.92 log2 enrichment (interaction score)
same,binding signal,[5],0.7 log2 enrichment (interaction score)
same,binding signal,[12],4.37 log2 enrichment (interaction score)
same,binding signal,[13],2.95 log2 enrichment (interaction score)
same,binding signal,[6],0.6 log2 enrichment (interaction score)
GGCUAGAACUAGUGGAUCCCCCGGCGCCCGGCGGCUCGAGCCCGGGUAAGUGUAAAGAGUCUGCAUGCCGCCGGGCGCCAUGCCUGCAGGUCGACUCUAGAAAACAUG,binding signal,[11],4.16 log2 enrichment (interaction score)
GGCUAGAACUAGUGGAUCCCCCGGCGCCCGGCGGCUCGAGCCCGGGUAAGUGUAUAUAGUCUGCAUGCCGCCGGGCGCCAUGCCUGCAGGUCGACUCUAGAAAACAUG,binding signal,[14],3.51 log2 enrichment (interaction score)
GGCUAGAACUAGUGGAUCCCCCGGCGCCCGGCGGCUCGAGCCCGGGUAAGUGUACAUAGUCUGCAUGCCGCCGGGCGCCAUGCCUGCAGGUCGACUCUAGAAAACAUG,binding signal,[12],0.16 log2 enrichment (interaction score)
GGCUAGAACUAGUGGAUCCCCCGGCGCCCGGCGGCUCGAGCCCGGGUAAGUUUAAAUAGUCUGCAUGCCGCCGGGCGCCAUGCCUGCAGGUCGACUCUAGAAAACAUG,binding signal,[15],2.71 log2 enrichment (interaction score)
same,binding signal,[16],2.39 log2 enrichment (interaction score)
GGCUAGAACUAGUGGAUCCCCCGGCGCCCGGCGGCUCGAGCCCGGGUAAGUGUAAAAAGUCUGCAUGCCGCCGGGCGCCAUGCCUGCAGGUCGACUCUAGAAAACAUG,binding signal,[11],7.72 log2 enrichment (interaction score)
GGCUAGAACUAGUGGAUCCCCCGGCGCCCGGCGGCUCGAGCCCGGGUAAGUGUUAAUAGUCUGCAUGCCGCCGGGCGCCAUGCCUGCAGGUCGACUCUAGAAAACAUG,binding signal,[7],5.88 log2 enrichment (interaction score)
same,binding signal,[10],3.73 log2 enrichment (interaction score)
same,binding signal,[17],3.73 log2 enrichment (interaction score)
GGCUAGAACUAGUGGAUCCCCCGGCGCCCGGCGGCUCGAGCCCGGGUAAGUGUAAAUUGUCUGCAUGCCGCCGGGCGCCAUGCCUGCAGGUCGACUCUAGAAAACAUG,binding signal,[18],2.68 log2 enrichment (interaction score)
same,binding signal,[19],3.96 log2 enrichment (interaction score)
GGCUAGAACUAGUGGAUCCCCCGGCGCCCGGCGGCUCGAGCCCGGGUAAGUGUCAAUAGUCUGCAUGCCGCCGGGCGCCAUGCCUGCAGGUCGACUCUAGAAAACAUG,binding signal,[7],5.64 log2 enrichment (interaction score)
same,binding signal,[17],2.14 log2 enrichment (interaction score)
GGCUAGAACUAGUGGAUCCCCCGGCGCCCGGCGGCUCGAGCCCGGGUAAGUGUAAAUCGUCUGCAUGCCGCCGGGCGCCAUGCCUGCAGGUCGACUCUAGAAAACAUG,binding signal,[18],2.94 log2 enrichment (interaction score)
same,binding signal,[20],3.55 log2 enrichment (interaction score)
